High-throughput results from PubChem.
The list is not random: actives were taken first. Their share in the collection is about 1.1%.
PTHR1 ag: PTHR1 (human) receptor agonism; HEK293 GP2 PTHR1 cells, GloSensor cAMP luminescence, 1 h; Potency, µM (doses to about 115 µM), inactives show top-dose activation, usual class: activators; 0.075% of 410,000 active; AID 743266; note: potency is the fitted concentration of half-maximal effect; nearly all actives have a fitted effect of over 55% in size
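HEK-293-derived GP2 cells expressing PTHR1 and a GloSensor cAMP reporter, 3,000/well, plated overnight, given luciferin plus IBMX (each 0.5 mM as added) for 1 h at 37 °C, then compound for 1 h at 37 °C. Luminescence was read after 15 min at room temperature.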
LDHA inh: inhibitors of human lactate dehydrogenase A. purified LDHA, NADH/diaphorase-resazurin fluorescence; active compounds read low. P00338. activity change, % (values are at about 110 or 230 µM). AID 1347041. 0.15% of 480,000 active; in the data active = activity change below about -30%; inconclusive = mostly about -25% to -30%;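 note: plate controls were DMSO wells for no effect and wells without enzyme for full effect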
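Human LDH5 (2 nM) was incubated with 0.06 mM NADH and 0.2 mM pyruvate for 5 min at room temperature in Tris pH 7.4. Remaining NADH was coupled through diaphorase/resazurin, and resorufin fluorescence was read at 0 and 20 min.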
BRCA1 expr act: increases BRCA1 expression; Potency, µM (series often up to 46.1 µM), without a hit: at the top dose activation, actives largely listed as activators; MCF7-BRCA1-FFLuc reporter, luminescence, 48 h; response scale: scaled: vehicle 0%, 10 µM genistein 100%; 1.1% of 380,000 active; note: potency is the fitted concentration of half-maximal effect; nearly all actives have a fitted effect of over 80% in size
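Reporter cells (MCF7, BRCA1 promoter-firefly luciferase) received library compounds across a concentration series for 48 h. End-point luminescence was measured and concentration-effect curves derived after normalization.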
RGS4 inhibitor: blocks human RGS4-accelerated GTP hydrolysis; P49798; AID 504845; 0.039% of 390,000 active; Potency, µM (titrated, usually from 114 µM), without a hit: at the highest dose activity change, negative = inhibition, most hits filed as inhibitors; Transcreener GDP fluorescence polarization, RGS4-accelerated GTP hydrolysis; note: potency is the fitted concentration of half-maximal effect; % is set by controls: 0 for no effect and ±100 for the full control effect; nearly all actives have a fitted effect of over 75% in size
Target sequence (P49798 whole entry, looked up): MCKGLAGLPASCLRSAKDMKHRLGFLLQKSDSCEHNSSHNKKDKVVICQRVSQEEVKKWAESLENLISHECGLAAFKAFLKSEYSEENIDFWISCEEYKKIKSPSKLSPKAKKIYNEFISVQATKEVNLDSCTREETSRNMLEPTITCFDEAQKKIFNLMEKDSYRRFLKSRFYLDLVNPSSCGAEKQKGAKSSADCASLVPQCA
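MLSMR compounds (23 nl, pin-transferred) preincubated 10 min at room temperature with a 500nM (2x) first reagent, then RGS4 at 900nM (2x) plus Transcreener GDP mix added; fluorescence polarization (620/688 nm) read before and after 90 min at 30 °C.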
p53 reactivation: restores transcriptional activity of mutant p53 | H1299 p53-A138V BP100-luciferase reporter, luminescence, 24 h | Potency, µM (titrated, usually from 92.2 µM), for the others: at the top dose activity change, positive = activation, most hits filed as activators | 0.063% of 320,000 active | AID 504706; note: potency is the fitted concentration of half-maximal effect; % of control where 0% means no effect; nearly all actives have a fitted effect of over 45% in size
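H1299 (p53-null), stable ts p53-A138V + BP100-Luc; 1000 cells/well, Opti-MEM/10% FBS; cpd 4 pt, 1:5; 24 h, 37 deg C, 5% CO2; detection reagent 10 min RT; luminescence.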
* = called active by the depositor; i = inactive; u = inconclusive; x = no result shown; ! = not confirmed by another sample; [ ] = another dose, or the depositor's remark. Unless noted, calls come from the whole dose curve; as a rule, active = well fitted curve in the direction sought with a large enough effect; inconclusive = small, poorly fitted or top-dose-only effect, or another doubt; inactive = no such curve, though single readings can be large; an effect the other way counts as inactive or inconclusive.

SMILES	PTHR1 ag	LDHA inh	BRCA1 expr act	RGS4 inhibitor	p53 reactivation
COc1cc(CC2C(=O)N(C)C(=O)N(C)C2=O)ccc1OCc1ccccc1	i	-2	13µM*	-19%	u
CC(NC(C)c1ccc(Cl)cc1)C(=O)c1c[nH]c2ccccc12 (stereo unspecified)	x	4	x	x	x
O=[N+]([O-])c1ccc(NCCOc2ccccc2)c2ncccc12	x	5	x	x	x
S=C(NCCc1ccccc1)N1Cc2cc(-c3ccccc3)ccc2-n2nncc2C1	-19%	-6	-32%	x	x
N#Cc1c(-c2cccc(-c3no[n+]([O-])c3C#N)c2)no[n+]1[O-]	x	3	x	x	x
CC(=O)OC1CCC2(C)C3CCC4(C)C(=O)CCC4C3CC[C@H]2C1 (stereo partly specified)	x	4	x	x	x
Cc1cc(C)cc(N2C(=O)NC(=O)C3(Cc4cc(C)ccc4N(C)C3)C2=O)c1 (stereo unspecified)	x	10	x	x	x
S=C(NCCc1ccccc1)N1Cc2ccccc2-n2nncc2C1	-26%	-36*	0%	x	x
COc1ccc(CN2CCN(Cc3ccccc3OC)CC2)cc1	i	-37*	-16%	-8%	-2%
COc1cccc(CCNCc2ccc(Br)cc2)c1	x	-15	x	x	x
CCOC(=O)CNC(=O)N1Cc2ccccc2-n2nncc2C1	-23%	-33*	4%	x	x
Cc1cccc(-n2c(/C=C/c3ccco3)nc3ccccc3c2=O)c1	x	6	x	x	x
O=C(Nc1ccc(Cl)cc1)Nc1ccc(Cl)c(Cl)c1	-61%	-10	-16%	-2%	28µM*
Cc1ccc(CN2CCN(Cc3ccccc3F)CC2)cc1	-18%	-35*	0%	-3%[56.9 µM]	-1%
COc1ccccc1CN1CCN(Cc2ccc(Cl)cc2)CC1	-17%	-34*	-3%	8%	-2%
CC(=O)OC1CCC2(C)C(CCC3C2CC(=O)C2(C)C3CC(N3CC3)C2C(C)=O)C1 (stereo unspecified)	50µM*	-8	-45%	-15%	x
COc1ccccc1N1CCN(Cc2ccc(Cl)cc2Cl)CC1	-3%[57.5 µM]	-16	3%	-13%	1%
Cc1nc(-c2ccc(Cl)cc2)sc1C1(C)CC(c2ccccc2)=NO1 (stereo unspecified)	-25%	-13	11µM*	3%	x
CN1C(=O)C(Cc2ccc(OCc3ccccc3)cc2)C(=O)N(C)C1=O	-3%	-1	77%	-41%	10%
COc1ccc(CNCCc2cccc(Cl)c2)cc1	x	2	x	x	x
NC(=O)C1CCN(C(=O)c2cn(Cc3ccccc3)c3ccccc23)CC1	x	-15	x	x	x
CCCN1CCc2cccc3c2C1Cc1ccc(O)c(O)c1-3 (stereo unspecified)	x	x	x	i	x
Cc1cccc(OCCNc2ncccc2[N+](=O)[O-])c1	-30%	2	11µM*	x	x
CC12CC[C@H]3[C@@H](CCC4(O)CC(O[N+](=O)[O-])CCC34CO[N+](=O)[O-])C1(O)CCC2C1=CC(=O)OC1 (stereo partly specified)	x	0	x	x	x
COc1ccccc1CN1CCN(C(=O)COc2ccc3ccccc3c2)CC1	-7%	-4	0%	-15%	2%
SMILES	PTHR1 ag	LDHA inh	BRCA1 expr act	RGS4 inhibitor	p53 reactivation
CCCN1CCc2cc(O)cc3c2[C@H]1Cc1ccc(O)c(O)c1-3	-25%	60	-28%	0.53µM*!	x
Cc1ccc(-n2c(=O)[nH]c3ccccc3c2=O)cc1[N+](=O)[O-]	0%	-8	11µM*	x	x
C[n+]1c(-c2ccccc2)cc(-c2ccc(Cl)cc2)cc1-c1ccccc1	-18%	-6	-60%	-18%	-6%
O=c1[nH]c2ccccc2c(=O)n1-c1cccc(Cl)c1	-72%[57.5 µM]	2	46%	6%	0%
[O-]/[N+](=C/c1cccnc1)c1ccc(Br)cc1	-21%	15	11µM*	u	u
CCN1C(=O)NC(=O)/C(=C\c2ccc(N3CCOCC3)cc2OC)C1=O	x	x	x	x	9%
O=C1NC(=O)N(Cc2cccs2)C(=O)/C1=C/c1ccc(N2CCOCC2)cc1	-8%	-46*	19%	u	1%
Cn1c[n+](C)cc1C(O)c1ccccc1 (stereo unspecified)	i	-61*!	0%	u	-7%
